A selection: hits, their analogues and other compounds. The true share with any hit is near 8%.
SW480 rerep = inducers of DNA re-replication in SW480 colon cancer cells. SW480 DNA re-replication, Hoechst DNA content imaging, 48 h. Potency, µM (top dose mostly 46.1 µM), without a hit: top-dose re-replication activation, actives largely listed as activators. 340,000 tested, 1.8% active. AID 624297; note: % of control where 0% means no effect; nearly all actives have a fitted effect of over 55% in size
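First, 250 cells per well were seeded. Next, compound or vehicle (23 nL) was pinned in, plates sat 48 hr at 37 C. Finally Hoechst was added for 40 min before fluorescence scanning.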
HT1080 IDH1KD tx = kills HT-1080 cells with IDH1 knockdown; HT-1080 IDH1 knockdown viability, ATP luminescence, 48 h; Potency, µM (highest dose often 46.1 µM), inactives show top-dose activity, negative = toxicity, most hits filed as cytotoxic; 360,000 tested, 2% active;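 note: 0% = DMSO wells and -100% = cell-free medium wells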
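Viability of IDH1-knockdown HT-1080 fibrosarcoma cells was assessed by CellTiter-Glo after 48 h at 37 °C with titrated compound; concentration-effect curves were classified by fit quality and response size.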
KB-3-1 tox = KB-3-1 parental cell cytotoxicity | KB-3-1 viability, CellTiter-Glo ATP luminescence, 72 h | Potency, µM (series often up to 46.1 µM), most hits filed as cytotoxic | 400,000 tested, 1.4% active | AID 1347075; note: % is set by controls: 0 for no effect and ±100 for the full control effect; nearly all actives have a fitted effect of over 60% in size
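Parental KB-3-1 adenocarcinoma cells in phenol-red-free DMEM with 10% FBS were pin-treated with compounds at several concentrations, incubated 72 h at 37 °C, and viability read by CellTiter-Glo luminescence; concentration-effect curves were fitted after normalization.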
HT1080-NT tox = kills 2HG-producing HT-1080-NT fibrosarcoma cells | HT-1080-NT fibrosarcoma viability, CellTiter-Glo ATP luminescence, 48 h | Potency, µM (titrated, usually from 46.1 µM), for the others: at the highest dose activity, negative = less viability, hits mostly cytotoxic | 360,000 tested, 1.6% active;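 note: NT is the 2HG producing partner of a matched IDH1 knockdown line; 0% = DMSO-treated cells and -100% = media-only wells without cells; nearly all actives have a fitted effect of over 55% in size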
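Fibrosarcoma NT cells, 750 per well in 5% FBS RPMI, were exposed to compound for 48 hours. Viability: CellTiter-Glo luminescence.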
MCF10A rereplic = DNA re-replication induction in MCF 10a cells; MCF 10A DNA re-replication, Hoechst nuclear intensity, 48 h; 350,000 tested, 2.9% active; Potency, µM (titrated, usually from 46.1 µM), for inactives: at the highest dose activity, positive = re-replication, most hits filed as activators; note: % of control where 0% means no effect; nearly all actives have a fitted effect of over 50% in size
KB-V1 cytotox = KB-V1 MDR subline cytotoxicity; KB-V1 MDR cells viability, CellTiter-Glo, 72 h; Potency, µM (titrated, usually from 46.1 µM), most hits filed as cytotoxic; 400,000 tested, 3.4% active; AID 1347076; note: % is set by controls: 0 for no effect and ±100 for the full control effect; nearly all actives have a fitted effect of over 60% in size
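KB-V1 MDR subline cells in DMEM (phenol-red free, 10% FBS) exposed to compounds in qHTS concentration series for 72 h at 37 degrees C. Viability read by CellTiter-Glo luminescence; concentration-effect curves fitted after normalization and correction.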
The depositor's hits bear a star; i = inactive; ? = inconclusive; nt = no result shown; [ ] = dose if it differs, or a comment. Calls come from the whole dose curve; as a rule, active = well fitted curve in the direction sought with a large enough effect; inconclusive = small, poorly fitted or top-dose-only effect, or another doubt; inactive = no such curve, though single readings can be large; an effect the other way counts as inactive or inconclusive. Potency is the fitted concentration of half-maximal effect.

SMILES | SW480 rerep | HT1080 IDH1KD tx | KB-3-1 tox | HT1080-NT tox | MCF10A rereplic | KB-V1 cytotox
CCC1CCCCN1C(=O)CSc1nc(-c2ccc(OC)cc2)cc(C(F)(F)F)n1 (stereo not drawn) | nt | nt | i | nt | nt | i
O=C(Nc1cccnc1)c1cc(-c2cccc(Br)c2)nc2ccccc12 | 3% | -2% | i | -6% | ? | 10µM*
CCn1c(COc2ccc(=O)n(-c3ccccc3)n2)nnc1SCc1ccc(OC)cc1 | 4% | 1% | i | 4% | 1% | 18µM*
COC(=O)/C(=C/c1cccnc1)NC(=O)c1ccccc1 | -7% | 3% | i | -3% | -10% | i
CCCCCCc1cc2cc(C(=O)Nc3ccc(OC)cc3)c(=O)oc2cc1O | 15µM* | -19% | 8.2µM* | -10% | 0.73µM* | 8.2µM*
Cc1cccc(CN2CCCC(C(=O)Nc3ccc(-c4cscn4)cc3)C2)c1 (stereo not drawn) | ? | ? | 16µM* | ? | 5% | ?
COc1cccc(NC(=O)Nc2cc(-c3cn4cccnc4n3)ccc2OC)c1 | nt | nt | i | nt | nt | i
O=C(CSc1nnc(-c2ccccn2)n1Cc1ccco1)c1ccccc1 | -6% | 2% | i | -2% | 7% | ?
Cc1ccc(-n2ncc3c(N4CCN(c5ccccc5)CC4)ncnc32)c(C)c1 | 8% | -5% | ? | -2% | ? | 2.3µM*
Cc1ccccc1C(=O)NC(=S)Nc1ccccc1C(F)(F)F | 9% | 3% | i | 4% | -1% | i
CCCC1=NN2C(=N)/C(=C\c3cc(C)n(Cc4ccccc4)c3C)C(=O)N=C2S1 | -4% | 6% | i | -2% | 23µM* | i
CCC1Nc2ncnc(N3CCc4ccccc4C3)c2N(Cc2ccc(Cl)cc2)C1=O (stereo not drawn) | ? | -13% | ? | -21% | ? | i
Cc1ccc(Cl)cc1N1CCN(C(=O)c2cc3c(-c4ccccc4F)nn(C)c3s2)CC1 | nt | nt | i | nt | nt | i
Oc1ccccc1C1CC(c2cccs2)=NC(c2ccc(Cl)cc2)N1 (stereo not drawn) | 18µM* | ? | ? | ? | 4.6µM* | i
CC(=O)c1ccc([N+](C)(C)C)cc1 | nt | nt | i | nt | nt | i
Cc1cc(F)ccc1S(=O)(=O)N1CCCCC1CCNC(=O)C(=O)NCCN1CCOCC1 (stereo not drawn) | -7% | -1% | i | 6% | -3% | 16µM*
COC(=O)[C@@]1(Cc2ccc(OC)cc2)[C@@H]2C(=CC(=O)[C@H]2CC(=O)C(=O)N(C)C)CN1C(=O)c1ccccc1 | ? | ? | 16µM* | ? | ? | ?
COc1ccccc1N(CC(=O)NCCSCc1cccc(C)c1)S(=O)(=O)c1ccccc1 | 16% | -13% | ? | -8% | 18µM* | ?
C(=N\N1CCN(C2c3ccccc3-c3ccccc32)CC1)/c1cccnc1 | -6% | -9%[9.24 µM] | i | -16% | ? | ?
CCCCOc1ccc(S(=O)(=O)N2CCN(c3ccccc3OCC)CC2)cc1 | nt | nt | ? | nt | nt | i
O=C1OC(c2cccc([N+](=O)[O-])c2)C2(CCCC2)C(=O)C12CCCCC2 (stereo not drawn) | ? | 16µM* | i | ? | ? | ?
O=C1C=C(N2CCN(c3ccccn3)CC2)C(=O)c2c(O)ccc(O)c21 | ? | -27% | ? | -6% | 28% | 15µM*
O=C1NC(=O)C2(CCC(C3CCCCC3)CC2)N1 (stereo not drawn) | -6% | 7% | ? | 10% | -2% | 4.1µM*
O=C1C(Nc2ccc(O)cc2)=C/C(=N/S(=O)(=O)c2cccs2)c2ccccc21 | 5.2µM* | 1.5µM* | 3.3µM* | 2.3µM* | ? | 13µM*
O=C(NCCOc1ccccc1)c1ccccc1Cl | 1% | 13% | i | 6% | -2% | ?
SMILES | SW480 rerep | HT1080 IDH1KD tx | KB-3-1 tox | HT1080-NT tox | MCF10A rereplic | KB-V1 cytotox
CC1=C(C(=O)Nc2ccccc2)C(c2ccc(Br)cc2)n2nc(CCCO)nc2N1 (stereo not drawn) | nt | nt | i | nt | nt | i
C=CCN1CCCC1CNC(=O)c1cc(S(N)(=O)=O)cc(OC)c1OC (stereo not drawn) | 0% | nt | nt | nt | 7% | nt
CCSc1nnc(-c2cnn(-c3ccccc3)c2-n2cccc2)n1C | -3% | 15% | i | 6% | 5% | i
COc1ccccc1NC(=S)NCc1ccc2c(c1)cc(C)n2C | ? | -24% | i | 2% | ? | i
O=C(NCC(c1ccco1)S(=O)(=O)c1ccc(Cl)cc1)c1ccccc1F (stereo not drawn) | nt | nt | i | nt | nt | i
CCCCC(C)Sc1nc2c([nH]1)c(=S)n(C)c(=O)n2C (stereo not drawn) | 15% | ? | ? | 8% | ? | 4.1µM*
Cn1nnc2c[n+](CC(=O)c3ccc(Cl)cc3)cc(Br)c21 | ? | ? | ? | ? | ? | i
CCCCn1nc(NC(=O)COC)c2cc3cc(OC)ccc3nc21 | 15µM* | 1% | i | 3% | 9% | i
COc1cccc(-n2c(-c3ccco3)nc3c(cnn3-c3ccccc3C)c2=O)c1 | nt | nt | i | nt | nt | i
O=C(/C=C/c1ccc2c(c1)OCO2)Nc1nncs1 | -14% | 1µM* | 5.8µM* | ? | ? | i
COc1ccc(Nc2cc(C)nc(NCc3ccccc3)n2)cc1 | -1% | 21µM* | ? | 18µM* | 7% | ?
CCCCN(C)CCNC(=O)c1ccc(Cn2c(=S)[nH]c3ccc(Br)cc3c2=O)cc1 | -5% | 15µM* | i | 21µM* | 2% | i
COC(=O)C(C(=O)OC)C(C[N+](=O)[O-])c1ccc(OC)c(OC)c1 (stereo not drawn) | -4% | 15% | i | 4% | 20% | i
Fc1ccc(Nc2c(-c3c[nH]c4ccccc34)nc3ccccn23)cc1 | nt | nt | i | nt | nt | i
N#CC1=C(N)Oc2c(ccc3cccnc23)C1c1ccccc1 (stereo not drawn) | 5.2µM* | ? | 5.2µM* | ? | 15µM* | i
O=C(NCCc1ccccc1)c1ccc(CSc2nc3cccnc3n2Cc2ccc(F)cc2)cc1 | nt | nt | i | nt | nt | i
CCN(CC)CCN1c2ccccc2Sc2ccccc21 | -3% | 6% | i | -9% | 0% | i
O=C(NN1C(=O)c2cc(Br)ccc2NC1c1cc(Br)cc(Br)c1O)c1ccncc1 (stereo not drawn) | ? | ? | i | -28% | ? | i
Cc1[nH]c(-c2ccc(F)cc2)cc1C(=O)N1CCN(c2ccc(Cl)cc2)CC1 | -2% | 6% | i | 3% | 5.8µM* | i
Cc1cc(OCc2cc(C(=O)N3CCC(Oc4cccnc4)CC3)no2)cc(C)c1Cl | 2% | ? | i | -4% | 21µM* | ?

Source: PubChem
